Here are results for seven molecules from PubChem BioAssay (Tox21).

Experiment [1] in a line: qHTS assay to identify small molecule antagonists of the vitamin D receptor (VDR) signaling pathway - cell viability counter screen (AID 743225). Note: nearly all actives have a fitted effect of over 50% in size. The gist of the method:
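VDR-bla HEK 293T cells, 4 h pre-incubation at 37C, then compound plus 1-alpha,25-dihydroxyvitamin D3 (3 nM final) for 16 h. After the beta-lactamase FRET read, CellTiter-Glo was added to the same wells; luminescence after 30 min at room temperature.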
In general terms: Quantitative high-throughput screening tests each substance at several concentrations.

Experiment [2] is described as follows: qHTS assay to identify small molecule agonists of the NFkB signaling pathway - cell viability counter screen (AID 1159515; calls by dose curve; note: series mostly up to about 61 µM; nearly all actives have a fitted effect of over 55% in size). The gist of the method:
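Plate 2,000 NFkB-bla ME-180 cells/well; incubate overnight. Add compounds, 5 hr at 37 C. Add FRET substrate, 1.5 hr RT. Add CellTiter-Glo, 30 min RT; read luminescence.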

The nature of experiment [3]: qHTS assay to identify small molecule agonists of the endoplasmic reticulum stress response signaling pathway (AID 1159516; active = well fitted activation curve with a large enough effect in the signal ratio in the repeat runs, not every such curve was filed as active; the % refers to the signal ratio). The gist of the method: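 Beta-lactamase expression from the ER stress response element in HeLa reporter cells is quantified with the LiveBLAzer B/G FRET substrate, read at 405 nm excitation after 2 hr at room temperature, following 5 hr compound treatment at 37 C.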

The nature of experiment [4]: qHTS assay to identify small molecule agonists of the endoplasmic reticulum stress response signaling pathway - cell viability counter screen (AID 1159517; calls by dose curve; note: series mostly up to about 61 µM; nearly all actives have a fitted effect of over 50% in size). The gist of the method:
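Cytotoxicity of test compounds toward ESRE-bla HeLa cells was assessed after 5 hr exposure. The luminescent CellTiter-Glo signal was measured 30 min after reagent addition.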

A short description of experiment [5]: qHTS assay to identify small molecule antagonists of the retinoid-related orphan receptor gamma (ROR-gamma) signaling pathway - cell viability counter screen (AID 1159520). Note: nearly all actives have a fitted effect of over 50% in size. The procedure, abridged:
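Tet-on ROR gamma CHO cells (1,000/well) were plated 4 hr, given compounds in DMSO for 2 hr at 37 C, then induced with 1 uM final doxycycline for 16 hr. Viability was read as ATP by CellTiter-Glo luminescence after 30 min.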

In experiment [6] the target is Nuclear receptor ROR-gamma (Homo sapiens) (UniProt P51449). The experiment can be described thus: qHTS assay to identify small molecule antagonists of the retinoid-related orphan receptor gamma (ROR-gamma) signaling pathway (AID 1159521;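 note: CHO cells with doxycycline inducible ROR-gamma driving an RORE luciferase reporter; top concentration of the series differs between compounds; nearly all actives have a fitted effect of over 50% in size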). The gist of the method:
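Tet-on RORγ CHO cells carrying a ROR response element–luciferase reporter were pretreated with compounds for 2 h, then induced with 1 uM (final) doxycycline hyclate for 16 h at 37 C. Antagonism was read as decreased ONE-Glo luminescence.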

Experiment [7] in a line: qHTS assay to identify small molecule agonists of the AP-1 signaling pathway - cell viability counter screen (AID 1159525; calls by dose curve; note: nearly all actives have a fitted effect of over 55% in size). The gist of the method:
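Each titration point was normalised to DMSO and tetra n-octyl ammonium bromide controls. The read was Cell Titer Glo luminescence after 30 min at RT, following 5 h compound exposure of ME-180 AP-1-bla cells at 37 °C.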

Experiment [8] in a line: qHTS assay to identify small molecule agonists of the AP-1 signaling pathway (AID 1159526; calls by dose curve; note: potency is the fitted concentration of half-maximal effect).
Experiment [9] deals with Retinoic acid receptor RXR-alpha (Homo sapiens) (UniProt P19793). Nature of the experiment: qHTS assay to identify small molecule agonists of the RXR signaling pathway (AID 1159527; calls by dose curve; note: nearly all actives have a fitted effect of over 35% in size). The procedure, abridged:
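GeneBLAzer RXR-alpha-UAS-bla HEK 293T cells in medium with 2% charcoal-stripped FBS, pre-incubated 5 hr at 37 C, then exposed to compounds 16 hr. Beta-lactamase reporter read by FRET substrate, 2 hr room temperature, 460/530 nm emission.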

Experiment [10] in a line: qHTS assay to identify small molecule antagonists of the retinoid acid receptor (RAR) signaling pathway - cell viability counter screen (AID 1159551). Note: nearly all actives have a fitted effect of over 35% in size. The gist of the method: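 Viability of C3RL4 cells is quantified from ATP by luminescence after 6 h treatment at 37 C with compounds and 1 uM retinol.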
Experiment [11] is described as follows: qHTS assay to identify small molecule antagonists of the retinoic acid receptor (RAR) signaling pathway (AID 1159552; note: nearly all actives have a fitted effect of over 50% in size). The procedure, abridged:
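RARE-luc C3RL4 cells; cpds + 1 uM (final) retinol, 6 hr, 37 C/5% CO2; luciferase reagent, 30 min RT, luminescence readout. Inhibitors of retinol-driven signal scored.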

Experiment [12] can be described thus: qHTS assay to identify small molecule agonists of the retinoic acid receptor (RAR) signaling pathway (AID 1159553). The procedure, abridged:
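Compounds dissolved in DMSO were pinned onto C3RL4 cells seeded the previous day, and plates were held 6 hr at 37 C. RARE-driven luciferase output was then read by luminescence.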

A short description of experiment [13]: qHTS assay to identify small molecule antagonists of the estrogen related receptor (ERR) signaling pathway from Tox21 library - cell viability counter screen (AID 1224834). Note: nearly all actives have a fitted effect of over 30% in size. The procedure, abridged:
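In this quantitative HTS format, ERR cells receive compounds in DMSO and are incubated for 17.5 h at 37 C. Live-cell protease activity is then detected with CellTiter-Fluor.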

Experiment [14] concerns the target Luciferin 4-monooxygenase (Photinus pyralis) (UniProt P08659). Nature of the experiment: qHTS assay to identify small molecule inhibitors of firefly luciferase (AID 1224835). Note: series mostly up to about 120 µM; nearly all actives have a fitted effect of over 25% in size. The gist of the method: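 Quantitative HTS format; KM concentrations of both substrates. Purified P. pyralis FLuc activity quantified from luminescence images.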
Experiment [15] can be described thus: qHTS assay to identify small molecule agonists of the constitutive androstane receptor (CAR) signaling pathway - cell viability counter screen (AID 1224836). Note: series mostly up to about 92 µM; nearly all actives have a fitted effect of over 45% in size. The procedure, abridged:
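HepG2 cells stably carrying hCAR and a CYP2B6-2.2kb reporter were plated 4 h, then given compounds at 15 concentrations plus PK11195 (final 0.75 uM). After 23 h at 37 C, viability was read by CellTiter-Fluor fluorescence.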

Experiment [16] can be described thus: qHTS assay to identify small molecule antagonists of the constitutive androstane receptor (CAR) signaling pathway - cell viability counter screen (AID 1224837). Note: series mostly up to about 92 µM; nearly all actives have a fitted effect of over 45% in size. The gist of the method: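 In quantitative HTS format, compounds at 15 concentrations were applied to HepG2 cells double-transfected with hCAR and CYP2B6-2.2kb under 50 nM CITCO stimulation; live-cell protease activity was read after 23 hr via CellTiter-Fluor.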

The target in experiment [17] is Nuclear receptor subfamily 1 group I member 3 (Homo sapiens) (UniProt Q14994). Nature of the experiment: qHTS assay to identify small molecule agonists of the constitutive androstane receptor (CAR) signaling pathway (AID 1224839).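 Note: HepG2 cells stably carrying human CAR and a CYP2B6 luciferase reporter; series mostly up to about 92 µM; nearly all actives have a fitted effect of over 15% in size.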 The gist of the method:
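HepG2 cells stably expressing hCAR and a CYP2B6-2.2kb luciferase reporter were treated with compounds at 15 concentrations plus 0.75 uM PK11195 (final) for 24 h at 37 C; luminescence was read after ONE-Glo addition.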

A short description of experiment [18]: qHTS assay to identify small molecule antagonists of the estrogen related receptor signaling pathway with the pleiotropic PPARgamma coactivator (PGC) from Tox21 10K library - cell viability counter screen (AID 1224840; active = well fitted cell-killing curve with a large enough effect in the repeat runs, not every such curve was filed as active; note: nearly all actives have a fitted effect of over 40% in size). The gist of the method:
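Viability counter screen, PGC/ERR cells: 17.5 h compound exposure at 37 C, CellTiter-Fluor fluorescence endpoint.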

The target in experiment [19] is Nuclear receptor subfamily 1 group I member 3 (Homo sapiens) (UniProt Q14994). The experiment can be described thus: qHTS assay to identify small molecule antagonists of the constitutive androstane receptor (CAR) signaling pathway (AID 1224838). Note: nearly all actives have a fitted effect of over 40% in size. The procedure, abridged: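 CITCO-stimulated (50 nM final) HepG2 cells stably transfected with hCAR and CYP2B6-2.2kb luciferase were exposed to compounds at 15 concentrations for 24 h at 37 C/5% CO2. A luciferase reagent was added and luminescence recorded after 30 min.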

The structures appear in SMILES notation. Records with an inconclusive call do not appear. A number with no mark means an inactive call. The source made the active and inactive calls. Unless noted, calls come from the whole dose curve; as a rule, active = well fitted curve in the direction sought with a large enough effect in the repeat runs; inconclusive = weak or mixed curves; inactive = no such curve, though single readings can be large; an effect the other way counts as inactive or inconclusive.

Retinoic acid receptor RXR-alpha (Homo sapiens), sequence (P19793 whole entry, looked up): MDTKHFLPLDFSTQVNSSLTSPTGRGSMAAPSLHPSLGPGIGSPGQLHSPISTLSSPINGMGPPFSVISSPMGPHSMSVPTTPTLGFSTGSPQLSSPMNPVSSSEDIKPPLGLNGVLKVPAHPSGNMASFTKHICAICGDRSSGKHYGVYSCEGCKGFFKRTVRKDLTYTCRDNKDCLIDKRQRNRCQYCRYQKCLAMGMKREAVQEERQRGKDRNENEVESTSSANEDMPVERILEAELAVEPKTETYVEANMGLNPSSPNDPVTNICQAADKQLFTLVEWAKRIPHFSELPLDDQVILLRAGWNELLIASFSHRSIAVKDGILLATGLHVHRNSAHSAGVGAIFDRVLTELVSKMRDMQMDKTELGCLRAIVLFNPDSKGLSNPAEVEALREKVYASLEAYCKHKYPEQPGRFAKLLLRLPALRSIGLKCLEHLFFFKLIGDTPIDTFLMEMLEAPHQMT
Luciferin 4-monooxygenase (Photinus pyralis), sequence (P08659 whole entry, looked up): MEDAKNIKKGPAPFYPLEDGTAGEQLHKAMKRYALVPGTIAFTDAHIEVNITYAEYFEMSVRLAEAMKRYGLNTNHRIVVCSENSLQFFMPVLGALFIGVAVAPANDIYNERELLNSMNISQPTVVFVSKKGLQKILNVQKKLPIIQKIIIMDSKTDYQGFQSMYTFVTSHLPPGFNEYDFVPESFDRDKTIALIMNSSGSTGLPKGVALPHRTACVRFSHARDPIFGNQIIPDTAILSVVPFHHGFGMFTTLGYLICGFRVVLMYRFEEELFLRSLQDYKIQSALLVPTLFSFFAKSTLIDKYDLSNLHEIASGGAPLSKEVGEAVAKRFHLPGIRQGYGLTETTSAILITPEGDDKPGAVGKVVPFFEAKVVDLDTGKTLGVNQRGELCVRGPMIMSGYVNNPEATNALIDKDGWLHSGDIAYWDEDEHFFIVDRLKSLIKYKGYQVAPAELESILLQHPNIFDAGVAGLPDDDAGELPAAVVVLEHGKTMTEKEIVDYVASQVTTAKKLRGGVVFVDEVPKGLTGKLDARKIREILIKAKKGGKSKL
Nuclear receptor subfamily 1 group I member 3 (Homo sapiens), sequence (Q14994 whole entry, looked up): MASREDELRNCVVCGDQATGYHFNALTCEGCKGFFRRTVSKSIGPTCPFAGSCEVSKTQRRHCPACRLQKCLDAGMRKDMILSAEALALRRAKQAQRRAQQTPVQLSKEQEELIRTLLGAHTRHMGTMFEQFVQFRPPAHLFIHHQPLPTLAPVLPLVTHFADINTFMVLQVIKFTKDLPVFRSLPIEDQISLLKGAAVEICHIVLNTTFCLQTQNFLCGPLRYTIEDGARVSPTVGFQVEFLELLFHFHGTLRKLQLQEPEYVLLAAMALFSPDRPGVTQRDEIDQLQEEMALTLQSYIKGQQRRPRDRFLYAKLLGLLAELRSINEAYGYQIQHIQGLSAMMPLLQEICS

Turning to `CC(=O)Oc1ccc(C(C)=O)cc1`, the call in [1], in [2], in experiment [4], in experiment [5], in experiment [6] and in experiment [7] was inactive. Besides, the molecule was classed as inactive in experiment [10], in experiment [11], in [13], in experiment [15], in [16] and in [18]. Also, the Potency result in experiment [3], in experiment [8], in experiment [9], in experiment [12], in [14] and in [17] was “inactive” in each case.

In the case of `CCOCCOCCOC(C)=O`, the call in experiment [1], in experiment [2], in experiment [4], in experiment [5], in experiment [6] and in experiment [7] was inactive. The result in experiment [10], in [11], in [13], in experiment [15], in [16] and in experiment [19] was inactive. Also, the outcome in experiment [18] was inactive. For the same molecule, the Potency entry in [3], in experiment [8], in experiment [9], in experiment [12], in experiment [14] and in [17] was “inactive” in each case.

Turning to `CC(C)(O)c1ccc(C(C)(C)O)cc1`, the molecule was called inactive in [1], in [2], in experiment [4], in experiment [5], in experiment [6] and in experiment [7]. In addition, the call in experiment [10], in experiment [11], in experiment [13], in experiment [15], in experiment [16] and in experiment [19] was inactive. Further, the molecule was called inactive in experiment [18]. The Potency entry in experiment [3], in experiment [8], in experiment [9], in [12], in experiment [14] and in experiment [17] was “inactive” each time.

Consider `NC(=O)CC[C@@H](N)C(=O)O`, for which the molecule was called inactive in experiment [1], in experiment [2], in experiment [4], in experiment [5], in [6] and in [7]. The call in [10], in [15], in experiment [16] and in experiment [18] was inactive. Also, the Potency result in [3], in experiment [8], in experiment [9], in experiment [12], in [14] and in [17] was “inactive” throughout.

Consider `CC(C)(C)C(=O)CC(=O)C(C)(C)C`, for which the molecule was called inactive in experiment [2], in [4], in [5], in experiment [6], in experiment [7] and in experiment [10]. Further, the outcome in [11], in [13], in experiment [15] and in experiment [16] was inactive. The Potency result in [3], in [8], in experiment [9], in experiment [12] and in [14] was “inactive” each time.

On to `O=P(O)(O)C(O)(Cc1cccnc1)P(=O)(O)O`, for which the outcome in [1], in experiment [2], in experiment [4], in [5], in [6] and in [7] was inactive. For the same molecule, the outcome in experiment [10], in [11], in [15], in experiment [16], in [19] and in [18] was inactive. In addition, the Potency entry in experiment [3], in experiment [8], in experiment [9], in [12], in [14] and in [17] was “inactive” throughout.

For `CCCCCCCCCCCCCCCC/C=C/C1CC(=O)OC1=O` (configuration not stated), the molecule was called inactive in experiment [1], in experiment [2], in experiment [4], in [5], in [6] and in [7]. The outcome in experiment [10], in experiment [11], in experiment [13], in [15], in [16] and in [18] was inactive. Also, the Potency entry in [3], in experiment [9], in [12] and in experiment [14] was “inactive” in each case. In experiment [8], the Potency was 16.9 µM (active).
